Among the data in PubChem BioAssay (NCI) are growth values, retold here.

Test systems include HCT-15 colon; HT29 colon; SNB-75 CNS; SNB-19 CNS; U251 CNS; PC-3 prostate; SK-MEL-5 melanoma; UACC-62 melanoma; LOX IMVI melanoma; SK-MEL-28 melanoma; SK-MEL-2 melanoma; EKVX NSCLC; SN12C renal; UO-31 renal; TK-10 renal; ACHN renal; CAKI-1 renal; A498 renal; CCRF-CEM leukemia; MOLT-4 leukemia.
What all share (experiment): NCI-60 one-dose screen, 48 h (100 = growth as untreated, 0 = no growth, -100 = all killed)
Conditions in all cases: 10 µM

This is part of a sample that, as a whole, favours compounds with a hit. Of some 83,000 tested, about 20% had one in any assay.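 Results are percent growth after 48 hours of single-concentration exposure. 100 means growth as in untreated cells, lower positive values show inhibition; negative values down to -100 show cell death.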 Unmarked numbers belong to inactive results. Calls of active or inactive are those of the source. Rule for the calls: active = growth percent below 10; inactive = the rest.

`COc1ccc(-c2cc(-c3cc(C(=O)c4ccc(Br)cc4)n4ccc(C)cc34)nc(N)c2C#N)cc1`: the growth was 89.6% in the assay on HCT-15 colon; 77.4% with HT29 colon; 108% in the assay with SNB-75 CNS; 91.3% with SNB-19 CNS; 64.7% in the assay with U251 CNS; 89.4% with PC-3 prostate. Further, the growth was 87.5% in the assay with SK-MEL-5 melanoma; 81.2% in the assay on UACC-62 melanoma; 54.6% in the assay with LOX IMVI melanoma; 69.6% with SK-MEL-28 melanoma; 107% with SK-MEL-2 melanoma; 89.8% in the assay on EKVX NSCLC. The growth was 92.9% in the assay on SN12C renal; 64.3% with UO-31 renal; 132% in the assay on TK-10 renal; 81.8% in the assay on ACHN renal; 68.1% with CAKI-1 renal; 134% with A498 renal. For the same compound, the growth in the assay on CCRF-CEM leukemia was 98.2%; with MOLT-4 leukemia it was 101%.
Take `Cc1noc2c(Cc3ccccc3)nn(CC(=O)N/N=C/c3ccc(Br)cc3)c(=O)c12`: the growth was 76.5% in the assay on HCT-15 colon; 71.1% in the assay with HT29 colon; 35.3% in the assay with SNB-75 CNS; 75.4% with SNB-19 CNS; 18.4% in the assay on U251 CNS; 82.7% in the assay on PC-3 prostate. Besides, the growth in the assay with SK-MEL-5 melanoma is 85.5%; in the assay with UACC-62 melanoma, 79.7%; with LOX IMVI melanoma, 45.9%; in the assay on SK-MEL-28 melanoma it was 99.5%; in the assay with SK-MEL-2 melanoma, 106%; in the assay on EKVX NSCLC, 65.8%. The growth was 8.51% (active) in the assay on SN12C renal; -32.3% (active) in the assay with UO-31 renal; 17.8% with TK-10 renal; 6.21% (active) with ACHN renal; 58.4% in the assay on CAKI-1 renal; -62.4% (active) with A498 renal. Besides, the growth is 96.8% in the assay on CCRF-CEM leukemia and 93.9% in the assay on MOLT-4 leukemia.
On to `COc1ccc(N2N=C(c3ccc4c(c3)OCCO4)CC2c2cccc(NC(=O)CCCNS(=O)(=O)c3ccc(F)cc3)c2)cc1` (stereo not given), for which the growth was 67.5% with HCT-15 colon; 84.4% with HT29 colon; 42.4% in the assay with SNB-75 CNS; 69.3% in the assay on SNB-19 CNS; 75.4% in the assay on U251 CNS; 52% with PC-3 prostate. Besides, the growth was 64.2% in the assay with SK-MEL-5 melanoma; 61.8% in the assay on UACC-62 melanoma; 72.5% in the assay with LOX IMVI melanoma; 81.5% in the assay with SK-MEL-28 melanoma; 88.4% in the assay on SK-MEL-2 melanoma; 57.9% with EKVX NSCLC. In addition, the growth with SN12C renal is 74.8%; with UO-31 renal it was 58.8%; in the assay on TK-10 renal, 78.2%; in the assay with ACHN renal, 70.7%; in the assay with CAKI-1 renal it was 53.9%; in the assay on A498 renal, 86.5%. For the same compound, the growth with CCRF-CEM leukemia is 67.7%; with MOLT-4 leukemia, 34%.
`N#Cc1ccc(-c2nn(-c3ccc(C(=O)O)cc3)cc2CNc2ccc(Cl)cc2)cc1`: the growth with HCT-15 colon was 47.3%; with HT29 colon, 100%; in the assay on SNB-75 CNS, 107%; in the assay with SNB-19 CNS it was 75.9%; in the assay on U251 CNS it was 76.8%; with PC-3 prostate it was 65.2%. Besides, the growth in the assay on SK-MEL-5 melanoma was 76%; in the assay with UACC-62 melanoma it was 61.2%; in the assay on LOX IMVI melanoma it was 60.8%; with SK-MEL-28 melanoma, 77.6%; with SK-MEL-2 melanoma, 96.2%; with EKVX NSCLC, 67.8%. Further, the growth with SN12C renal was 82.2%; with UO-31 renal, 61.8%; in the assay on TK-10 renal, 108%; in the assay on ACHN renal, 74.6%; with CAKI-1 renal it was 71.2%; in the assay with A498 renal, 111%. The growth in the assay on CCRF-CEM leukemia is 77.5%; in the assay on MOLT-4 leukemia it was 68.8%.
For `COc1ccccc1[C@H]1C(C(=O)c2ccc(O)cc2)C2(N[C@@H]1c1ccccc1)C(=O)Nc1ccc(Br)cc12` (stereo not given in full), the growth in the assay with HCT-15 colon is 34.4%; in the assay with HT29 colon it was -9.98% (active); in the assay with SNB-75 CNS, 41%; with SNB-19 CNS, 49.3%; in the assay on U251 CNS, 26.1%; in the assay with PC-3 prostate it was 23.2%. The growth in the assay on SK-MEL-5 melanoma was 26.4%; in the assay on UACC-62 melanoma it was 38.1%; in the assay with LOX IMVI melanoma, -39.3% (active); in the assay on SK-MEL-28 melanoma, 60%; in the assay on SK-MEL-2 melanoma it was 32.1%; with EKVX NSCLC, 30%. For the same compound, the growth in the assay on SN12C renal is 25%; in the assay on UO-31 renal, 27.9%; in the assay with TK-10 renal it was 51%; in the assay with ACHN renal, 31.9%; in the assay on CAKI-1 renal it was 18.7%; in the assay on A498 renal, 37.4%. The growth in the assay on CCRF-CEM leukemia is 22%; with MOLT-4 leukemia, -9.09% (active).
With `CC(=O)c1cc(C(=O)N2c3ccccc3Sc3ccccc32)n2ccc(C)cc12`, the growth was 10.5% in the assay with HCT-15 colon; 32.7% in the assay with HT29 colon; 83.1% in the assay on SNB-75 CNS; 49.8% in the assay with SNB-19 CNS; 36.1% with U251 CNS; 28.3% with PC-3 prostate. Besides, the growth is -36.3% (active) in the assay with SK-MEL-5 melanoma; 23.8% in the assay on UACC-62 melanoma; -40% (active) in the assay with LOX IMVI melanoma; 48.7% in the assay with SK-MEL-28 melanoma; 72.5% with SK-MEL-2 melanoma; 53.1% in the assay with EKVX NSCLC. Also, the growth in the assay on SN12C renal is 42.3%; in the assay on UO-31 renal, 35.1%; in the assay on TK-10 renal, 78.9%; with ACHN renal, 29.1%; in the assay with CAKI-1 renal, 35.3%; in the assay with A498 renal, 85.4%. For the same compound, the values for the growth in the assay on CCRF-CEM leukemia and in the assay with MOLT-4 leukemia were 24.8% and 22.6%, respectively.
In the case of `COc1ccc(-c2c(N)c(=O)n(C)c3ccccc23)cc1`, the growth with HCT-15 colon is 49.7%; with HT29 colon it was 59.9%; in the assay with SNB-75 CNS it was 75.4%; in the assay with SNB-19 CNS it was 62.1%; in the assay on U251 CNS, 47.8%; with PC-3 prostate, 46.9%. Also, the growth was 57.7% with SK-MEL-5 melanoma; 38.1% in the assay on UACC-62 melanoma; 45.9% with LOX IMVI melanoma; 86.5% in the assay on SK-MEL-28 melanoma; 77.4% in the assay with SK-MEL-2 melanoma; 52.4% in the assay on EKVX NSCLC. Besides, the growth in the assay with SN12C renal is 52.8%; with UO-31 renal, 29.7%; in the assay with TK-10 renal, 118%; in the assay with ACHN renal it was 59.4%; with CAKI-1 renal it was 62.1%; in the assay with A498 renal it was 110%. Also, the growth in the assay with CCRF-CEM leukemia was 54.6%; with MOLT-4 leukemia, 37.3%.
